Assay outcomes as filed in PubChem.
The list is not random: actives were taken first. Their share in the collection is about 21%.
Pf growth 96h = P. falciparum growth inhibition at 96 hours; P. falciparum luciferase reporter growth, 96 h; Potency, µM (titrated, usually from 28.7 µM), actives largely listed as inhibitors; 6.9% of 320,000 active
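Two-generation exposure (96 h) targets delayed-death phenotype. Reporter parasites carrying integrated firefly luciferase, in red cells at 2% hematocrit and 0.05% parasitemia final, kept at 37 C, 5% CO2; luminescence loss indicates inhibition.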
Pf growth 48h = P. falciparum growth inhibition at 48 hours (one generation). P. falciparum luciferase growth in erythrocytes, 48 h. Potency, µM (doses to about 28.7 µM), hits mostly inhibitors. 5.9% of 310,000 active. AID 504832
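Compounds are pin-transferred into medium, infected erythrocytes (2% hematocrit, 0.1% parasitemia final) are added, and plates sit one parasite generation at 37 C in 5% CO2. Detection reagent is then added and luminescence measured.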
Shiga inhibitor = inhibitors of Shiga toxin in Vero cells; 9.2% of 290,000 active; inhibition, % at 38.7 µM; Vero cells, Shiga toxin protein synthesis inhibition reporter; in the data active = inhibition mostly above about 28%, no sharp cut-off; inactive = mostly below about 43%
CHX counter = counter-screen hit for Shiga toxin inhibitors, cycloheximide. cell reporter, cycloheximide protein synthesis inhibition counterscreen. max response, %. 12% of 300,000 active. AID 2314; in the data active = max response mostly above about 13%, no sharp cut-off; inactive = mostly below about 14%; note: read at 38.3 µM for the half of the compounds with a filed dose
NS1 inh = blocks influenza NS1 protein function. Potency, µM (top dose mostly 46.1 µM). 0.4% of 270,000 active; calls by dose curve; note: actives are rising curves; nearly all actives have a fitted effect of over 50% in size
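In this qHTS, NS1 from influenza A is expressed in budding yeast, where it slows growth. Cells are switched from glucose to 2% galactose medium (pH 6.0, -URA), treated with compound, and growth recovery is read at OD600.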
Each line names hits and unclear results; the compound was inactive in the other large screens. Unless noted, calls come from the whole dose curve; as a rule, active = well fitted inhibition curve with a large enough effect; inconclusive = small, poorly fitted or top-dose-only effect, or another doubt; inactive = no such curve, though single readings can be large or run the other way.

COc1cccc(C2/C(=C(/O)c3ccncc3)C(=O)C(=O)N2CCCN2CCOCC2)c1OC (stereo not given)	none (no result: Pf growth 96h, Pf growth 48h, Shiga inhibitor, CHX counter)
CCc1ccc(NC(=S)N2CCN(S(=O)(=O)c3ccccc3)CC2)cc1	none
C=CCNC(=S)NC1CC(C)(C)NC(C)(C)C1	Pf growth 96h 10µM
Nc1nnc(N2CCCCC2)s1	Pf growth 48h inconclusive
CC(=O)c1ccc(OCc2cc(=O)n3ccsc3n2)cc1	Shiga inhibitor 63, CHX counter 38
COc1ccc(C)cc1S(=O)(=O)N1CCCCCC1	Pf growth 48h 2.1µM
Cc1ccccc1C1c2[nH]c3ccccc3c2C[C@H]2C(=O)N(c3ccccc3C(=O)NCCN3CCOCC3)C(=O)N12 (stereo not given in full)	Pf growth 96h inconclusive, Pf growth 48h inconclusive
Cc1cc(NC(=O)CSc2nnc(COc3ccccc3)n2Cc2ccco2)no1	Pf growth 96h 8.3µM
CCCn1c(SCC(=O)Nc2cc(S(=O)(=O)N3CCCCC3)ccc2C)n[nH]c1=O	Pf growth 96h inconclusive (no result: Shiga inhibitor, CHX counter, NS1 inh)
COCc1cccc(C2=CC(=O)C[C@H](c3ccc(F)cc3)C2)c1	Pf growth 96h inconclusive, Pf growth 48h 2.33µM (no result: Shiga inhibitor, CHX counter, NS1 inh)
CCC1(C)SC(N)=NN1C(C)=O (stereo not given)	none
COc1nc2c(C)cccc2cc1-c1noc(-c2ccncc2)n1	none
Cc1ccc2c(c1)c1c(n2CCc2ccc(C)nc2)CCN(C)C1	Pf growth 96h 2.1µM, Pf growth 48h 15µM (no result: Shiga inhibitor, CHX counter, NS1 inh)
C[C@]12CN(CC[N+](C)(C)C)C[C@]1(C)[C@@H]1CC[C@@H]2O1	none (no result: Pf growth 96h, Pf growth 48h, Shiga inhibitor, CHX counter)
O=C(Nc1ccccc1)OCCOc1ccccc1Br	Pf growth 96h inconclusive, Shiga inhibitor 28, CHX counter 35
CC1Nc2ccccc2C(=O)N1NS(=O)(=O)c1ccccc1 (stereo not given)	none
CCn1c(SCC(=O)N2CCc3ccccc3C2)nc2sc(C)c(C)c2c1=O	none
c1ccc(OCCOCCN2CCN(C(c3ccccc3)c3ccccc3)CC2)cc1	Pf growth 48h inconclusive
Cc1ccc(C(=O)COc2ccccc2C(=O)Nc2ccccc2)cc1	none
CCCCC(CC)c1nnc(NC(=O)c2cccs2)s1 (stereo not given)	none
O=C(CCN1CCN(CCO)CC1)N1c2ccccc2Sc2ccc(C(F)(F)F)cc21	Pf growth 96h inconclusive, Pf growth 48h inconclusive
COc1ccc(CCN(C)CCCN2CC(c3ccccc3)CC2=O)cc1OC (stereo not given)	Pf growth 96h inconclusive (no result: NS1 inh)
Cc1ccccc1CSCC(=O)NCCSc1ccccn1	CHX counter 22 (no result: NS1 inh)
CCOC(=O)c1c(C)n(C)c2ccc(OCC(O)CNC(CC)CO)cc12 (stereo not given)	Pf growth 96h 2.08µM, Pf growth 48h inconclusive
CC(=O)N/C(N)=N/c1nc(=O)c2ccccc2s1	Pf growth 96h inconclusive, Shiga inhibitor 55, CHX counter 35
Cc1cc(-c2ccccc2)n(-c2cc(N/N=C/c3ccccc3O)ncn2)n1	Pf growth 48h 13.1µM, NS1 inh inconclusive
Cc1c(C)c2ccc(OCC(=O)Nc3cccnc3)c(C)c2oc1=O	Pf growth 96h inconclusive, CHX counter 26
CCOC(=O)c1cnc(-n2nc(C)cc2C)nc1NNc1ncc(-c2ccccc2)cn1	Pf growth 96h 1.65µM, Pf growth 48h 3.29µM
COc1ccc(C(=O)Nc2cc(S(=O)(=O)N3CCCCC3)ccc2OC)cc1	none (no result: Shiga inhibitor, CHX counter, NS1 inh)
Cc1cc(CNC(=O)c2ccc3oc(C(C)C)nc3c2)nn1C	none
COc1ccc(NCC(=O)N/N=C/C2CCCCC2)cc1	none
CCOc1ccc(Cl)cc1S(=O)(=O)N1CCC(C(=O)N2CCCC2)CC1	Pf growth 96h inconclusive
NC1=NC[C@H](CC2CCCCC2)N1CCc1cc(C(F)(F)F)cc(C(F)(F)F)c1	Pf growth 96h 2.3µM, Pf growth 48h 2.9µM
CC(NC(=O)c1ccco1)C(=O)NC(C)c1cc(F)c(Cl)cc1Cl (stereo not given)	none
CCOc1nc(-c2ccncc2)nc2ccccc12	Pf growth 96h inconclusive, Pf growth 48h inconclusive
COC(=O)c1ccc(Cl)c(NC(=O)CN(c2ccccc2)S(=O)(=O)c2ccc(OC)cc2)c1	Pf growth 96h inconclusive, Pf growth 48h inconclusive, NS1 inh inconclusive
N/C(Cc1nc(-c2ccc(Cl)cc2)cs1)=N/O	Shiga inhibitor 40, CHX counter 41
Cc1noc(C)c1C(=O)Nc1ccc(F)c(F)c1	none (no result: Pf growth 48h)
COc1ccc2oc(C(=O)NC3(C)CCS(=O)(=O)C3)c(C)c2c1 (stereo not given)	none (no result: Shiga inhibitor, CHX counter, NS1 inh)
Cc1c(Cl)cnc(NC(=O)CSc2n[nH]c(N)n2)c1Cl	none (no result: Shiga inhibitor, CHX counter, NS1 inh)
Cc1nc(C)c(/C(O)=C/c2nc3ccc([N+](=O)[O-])cc3oc2=O)o1	Pf growth 96h inconclusive (no result: NS1 inh)
CN(C)CCCN(C(=O)CCc1ccccc1)c1nc2ccc(Cl)cc2s1	Pf growth 96h 10µM, Pf growth 48h inconclusive
Cc1cc(N/N=C/c2ccccc2[N+](=O)[O-])nc(-n2nc(C)cc2C)n1	Pf growth 96h 0.66µM, Pf growth 48h 0.93µM
O=C(c1ccc(-c2ccccc2)cc1)N1CCN(c2ncccn2)CC1	Pf growth 96h 10µM
O=C(O)CCCC(=O)N1CCCC1	none
O=C(/C(=C/O)N=Nc1ccccc1)c1ccncc1	Pf growth 96h inconclusive (no result: Pf growth 48h)
Cc1cccc(-n2c(C)cc(C(=O)NC3CCCCC3)c2C)c1	Pf growth 96h inconclusive, Pf growth 48h inconclusive, Shiga inhibitor 85, CHX counter 94
CC1Cc2cc(S(=O)(=O)N3CCC(C(=O)N(C)Cc4ccco4)CC3)ccc2N1C(=O)C1CCC1 (stereo not given)	Pf growth 96h inconclusive, Pf growth 48h 11.7µM
COCC(C)NC(=O)Cc1ccc(Cl)cc1 (stereo not given)	none
